Measurements published in the supplement of paper PMC6555819.

Experiments:
Assay in all cases: PBM binding z-score (relative to random genomic background probes); higher = stronger binding; sequences stand for … in GC…GCGATTGACAGCGTAGAATGAAGG
[1] = system: RARb homodimer (NR concentration 270 nM)
Outline: (§1)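 Custom Agilent 4×180K protein-binding microarrays carried double-stranded probes. Their 34-nt variable regions held direct-repeat seeds, single-nucleotide variants, half-site ablations and random human genomic background sequences. Arrays were incubated 1 h with ligand-free nuclear receptor dimers in PBS pH 7.4, 2% milk, 0.02% Triton X-100, 1 mM DTT, 0.2 mg/mL BSA and 0.4 mg/ml salmon testes DNA. Antibodies against each partner (one per run) detected binding, and scanned fluorescence was regression-normalized. Binding z-scores use random background probes as reference.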

[2] = system: RARg:RXRa (NR concentration 270 nM, RXRa partner concentration 90 nM)
Outline: as §1

[3] = system: RARg homodimer (NR concentration 270 nM)
Outline: as §1

[4] = system: RXRa DBDmut IVT, anti-RXR (DBD mutation: RXRa K156A/R161A, NR concentration 90 nM)
Outline: as §1

[5] = system: RXRa homodimer (NR concentration 180 nM)
Outline: as §1

[6] = system: THRa:RXRa (NR concentration 90 nM, RXRa partner concentration 90 nM)
Outline: as §1

[7] = system: THRa homodimer (NR concentration 90 nM)
Outline: as §1

[8] = system: VDR homodimer (NR concentration 270 nM)
Outline: as §1

| Sequence | PBM binding z-score [1] | PBM binding z-score [2] | PBM binding z-score [3] | PBM binding z-score [4] | PBM binding z-score [5] | PBM binding z-score [6] | PBM binding z-score [7] | PBM binding z-score [8] |
| --- | --- | --- | --- | --- | --- | --- | --- | --- |
| AGAATGAGGTTGTACGTAGATCAGGGAAGAAAGT | 0.561 | 0.15 | 0.156 | 0.679 | 0.32 | 0.638 | 0.288 | 0.389 |
| GATACAGGGTCAGGTAGAGGCCAGAGTATGGAAA | 3.48 | 6.43 | 4.46 | 0.77 | 4.13 | 3.18 | 0.846 | 1.25 |
| ACTCGGAGGACAAAGGTCAGAGATACGCCAGTGA | 4.52 | 6.21 | 5.31 | 1.01 | 5.52 | 3.61 | 0.755 | 1.56 |
| AGAACGTGGGCAATGAGTTGATAGCACGGGTGGC | -0.41 | -0.369 | -0.147 | -0.174 | 0.0338 | -0.628 | -0.889 | 0.376 |
| AGTCAAAGTTCAGGACGAGGTTACGTAAAGCACG | 3.96 | 5.81 | 5.25 | 3.2 | 4.19 | 3.92 | 1.81 | 3.15 |
| CGGACTGGGGCAAGGTTACCATAACGCACAGCCA | 1.45 | 1.34 | 1.4 | -0.765 | 1.28 | 1.48 | 0.546 | 0.0512 |
| CCTAGCAGGCCATTCTGGGTCACTCAAGGCTTGA | 2.48 | 1.3 | 1.75 | 0.405 | 1.14 | 4.1 | 0.668 | 0.435 |
